The results in this text go back to PubChem BioAssay AID624297 (National Center for Advancing Translational Sciences (NCATS), 2012).

Where “and” joins values, the source holds several entries; their conditions need not be identical. Equal values may be shown once. Screen size: about 340,000 compounds; about 6,200 (1.8%) were called active. Roughly 10% stayed inconclusive and do not appear here. Calls follow the shape of the dose curve; as a rule, active = well fitted activation curve with a large enough effect; inconclusive = small, poorly fitted or top-dose-only effect; inactive = no such curve, though single readings can be large or run the other way. The sample as a whole holds a higher share of actives than the screen did. Some structures have more than one record in an assay (separate samples or runs), and their calls can disagree.
Potency is read from the fitted curve at half-maximal effect.

This assay can be described thus: A quantitative high throughput screen for small molecules that induce DNA re-replication in SW480 colon adenocarcinoma cells. Also: nearly all actives have a fitted effect of over 55% in size. As to re-replication activation: % of control where 0% means no effect. The settings on record: Hoechst DNA content imaging, 48 h; series mostly up to 46.1 µM; re-replication activation: at the top concentration. The essentials:
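Per well, 250 cells were exposed to pinned compound for 48 hr. Nuclear DNA was visualised with Hoechst (40 min, 37 C) and total object intensity recorded by fluorescence scanning.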
Turning to `COc1cc(OC)cc(-c2cc3ccc(F)cc3cn2)c1`, the “re-replication activation” value is 17.7% (inactive).

Take `Cc1ccc(C2=Nc3c(ccc4ccccc34)C(c3ccncc3)=NN2)cc1`: the Potency is 18.4 µM (active).

On to `Cc1cc(C(=O)N/N=C/c2ccccn2)c2ccccc2n1`, for which the “re-replication activation” value was -16.3% (inactive).

Consider `O=C(/C=C/c1ccc([N+](=O)[O-])o1)NNC(=O)c1ccc(F)cc1`, for which the Potency is 3.66 µM (active).

`COc1ccc(CCNC(=O)COC(=O)Cc2ccccc2F)cc1`: the “re-replication activation” value was -13.5% (inactive).

As for `COc1ccc(C2/C(=C(/O)c3ccc4c(c3)CC(C)O4)C(=O)C(=O)N2Cc2ccncc2)cc1` (centres undefined), the “re-replication activation” value was -1.61% (inactive).

For the compound `COc1cccc(NC(=O)CSc2nnc(C3CCCCC3)n2N)c1`, the “re-replication activation” value was -7.72% (inactive).

With `Cc1cc(NC(=O)c2cc3ccccc3o2)no1`, the “re-replication activation” value was -4.96% (inactive).

Take `CCOC(=O)C1=C(C)c2ccccc2OC1C(=O)OCC` (centres undefined): the “re-replication activation” value is 1.25% (inactive).

Consider `COc1ccc(NS(=O)(=O)c2cc(NC(=O)c3ccc(S(=O)(=O)N(C)C)cc3)ccc2N2CCOCC2)cc1`, for which the “re-replication activation” value is 4.03% (inactive).

For the compound `COc1ccc(C(C[N+](=O)[O-])n2nc(C)cc2C)cc1` (centres undefined), the Potency was 5.8 µM (active).

Take `COc1cc(/C=C/CNC[C@H]2O[C@@H](n3cnc(C(N)=O)n3)[C@H](O)[C@@H]2O)ccc1O`: the “re-replication activation” value was 1.29% (inactive).

On to `Cc1cccc(OCC(=O)OCC(=O)Nc2ccc(Cl)cn2)c1`, for which the “re-replication activation” value was 1.42% (inactive).

As to `CC(C)(C)c1cc(C(=O)NN)n(Cc2ccc(Cl)cc2Cl)n1`, the Potency was 11.6 µM (active).

As for `O=C(C(=O)N1CCc2ccccc2C1)c1c[nH]c2ccccc12`, the Potency was 4.11 µM (active).

For the compound `C[C@H](O)[C@@H]1C(=O)N2CCc3ccc(N4CCOCC4)cc3[C@@H]2C[C@@H]1N(C)C(=O)C(C)(C)C`, the re-replication activation is 0.113% [at 9.22 µM] (inactive).

For the compound `Fc1ccccc1CCNc1nnnn1-c1ccccc1`, the “re-replication activation” value is 8.82% (inactive).

Consider `CCCn1c(=O)c(-c2ccccc2)c(O)c2ccccc21`, for which the “re-replication activation” value was -4.27% (inactive).

Take `CCOc1cc(-c2cc(-c3ccc(NC(C)=O)cc3)nc(N)c2C#N)ccc1O`: the “re-replication activation” value was 15.1% (inactive).

Regarding `CC(=O)Nc1ccc(C(=O)Nc2cc(S(=O)(=O)N3CCOCC3)ccc2N2CCOCC2)cc1`, the “re-replication activation” value is -2.34% (inactive).

With `CCC(=O)Nc1sc(C(=O)Nc2ccccc2)c(C)c1C(=O)OC`, the Potency was 20.6 µM (active).

As to `CC12CCCCC1=CC(=O)CC2` (centres undefined), the “re-replication activation” value was 0.335% (inactive).

As to `COc1ccc(OC)c2c(N)c(C#N)c(C(F)(F)C(F)(F)F)nc12`, the “re-replication activation” value was -1.2% (inactive).

As for `CN(C(=O)c1cccc(NC(=O)Cc2ccc(NC(=O)C3CCCN(C(=O)C4CCCC4)C3)cc2)c1)C1CCC1` (centres undefined), the re-replication activation is -19.7% [at 9.22 µM] (inactive).

Take `O=C(O)c1ccc([N+](=O)[O-])cc1Sc1ccsc1`: the “re-replication activation” value is -2.95% (inactive).

As for `COc1ccc(N2CCN(C(CNS(=O)(=O)c3ccc(C)cc3)c3ccccc3)CC2)cc1` (centres undefined), the “re-replication activation” value is 0.608% (inactive).

For the compound `Cc1ccc(CCNC(=O)c2ccc3nc4ccccc4c(=O)n3c2)cc1`, the “re-replication activation” value was 0.89% (inactive).

Take `CN(C(=O)c1cccc(NC(=O)Cc2cccc(NC(=O)C3CCCN(C(=O)C4CC4)C3)c2)c1)C1CCC1` (centres undefined): the re-replication activation was 3.52% [at 9.22 µM] (inactive).

As to `O=C(CSc1cccc2cccnc12)N/N=C/c1cccnc1`, the Potency was 7.31 µM (active).

Regarding `Cc1cc(C)c(C#N)c(N2CCC(C(N)=O)CC2)n1`, the “re-replication activation” value is -2.1% (inactive).

Regarding `COC(=O)Cc1csc(/N=C/c2c(O)n(-c3cccc(C(F)(F)F)c3)c(=O)c3ccccc23)n1`, the Potency entry was “inactive and 11.6 µM (active)”.

In the case of `N#Cc1c(N)n(CCOC(=O)c2ccc(Cl)cc2)c2nc3ccccc3nc12`, the Potency was 20.6 µM (active).

As to `CCOc1ccc2nc(Nc3nc4ccc(NC(C)=O)cc4s3)sc2c1`, the Potency was 18.4 µM (active).

With `Nc1nnc2c(C(F)(F)F)nc3ccccc3n12`, the “re-replication activation” value is 6.87% (inactive).

As to `COc1cc(C(=O)N2CCN(S(=O)(=O)c3ccc(C(C)C)cc3)CC2)ccc1OCC(=O)N1CCOCC1`, the “re-replication activation” value was -23.8% (inactive).

As for `COc1ccc(CCN2CC(C(=O)OCC(=O)NCc3ccccc3Cl)CC2=O)cc1OC` (centres undefined), the “re-replication activation” value was -14.7% (inactive).

For `C[C@@H]1CN([C@H](C)CO)C(=O)c2cc(NC(=O)NC3CCCCC3)ccc2O[C@H]1CN(C)S(C)(=O)=O`, the “re-replication activation” value was -8.58% (inactive).

Regarding `C=CCn1c(SCC(=O)NCCCO)nc2sc3c(c2c1=O)CCC3`, the “re-replication activation” value is -40.9% (inactive).

In the case of `COc1ccc(CC(=O)N/N=C/c2cc([N+](=O)[O-])cc(Br)c2O)cc1`, the “re-replication activation” value is -1.1% (inactive).

Consider `COc1ccc(CNC(=O)CN2C(=O)c3ccccc3S2(=O)=O)cc1`, for which the “re-replication activation” value is -3.49% (inactive).

With `COC1=CC(=O)OC(c2ccc(OC)cc2)C1` (centres undefined), the “re-replication activation” value was -1.64% (inactive).

Take `CN1CCOC1c1ccc(C2OCCN2C)cc1` (centres undefined): the “re-replication activation” value was 0.917% (inactive).

`Cc1noc(C)c1NC(=O)Nc1ccc2c(c1)C(=O)N([C@H](C)CO)C[C@H](C)[C@@H](CN(C)C(=O)Nc1ccc(C(F)(F)F)cc1)O2`: the “re-replication activation” value was -53.2% (inactive).

As to `COc1ccc(C(=O)CSc2nc(C)cc(C)n2)cc1[N+](=O)[O-]`, the “re-replication activation” value is -11.1% (inactive).

For the compound `Cc1cccc(C(=O)NCC(=O)OCC(=O)N2CC3(C)CC2CC(C)(C)C3)c1` (centres undefined), the “re-replication activation” value was 6.03% (inactive).

For `O=C(CC1SC(N2CCOCC2)=NC1=O)Nc1ccccc1F` (centres undefined), the “re-replication activation” value was -10.3% (inactive).

As for `CCOc1cccc(SCc2noc(C(=O)NC(C)C)c2C(=O)O)c1`, the “re-replication activation” value was -7.12% (inactive).

As for `Cc1ccc2nc(-c3cccnc3)c(NC3CCCC3)n2c1`, the “re-replication activation” value is -5.41% (inactive).

Consider `CCCCN1C(=O)/C(=C2/C=CC=CN2C)SC1=S`, for which the “re-replication activation” value was 3.3% (inactive).
